Activity calls are given as the source filed them. Rule for the calls: active = hit-call score of the fitted dose curve at least 0.9, where 1 is the maximum; inactive = score below 0.9.
Each compound was assayed on Cytochrome P450 (CYP24A1), CYP24A1 (gene 1591) (assay: LTEA_HepaRG_CYP24A1: Life Technologies and Expression Analysis (LTEA) Assay for Cytochrome P450 (CYP24A1) using HepaRG (AID 2283478)). Details: mRNA level, 48 h; actives raise or lower the signal.
Method in brief: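 Human liver HepaRG cultures receive each chemical for 48 h across an eight-point half-log series topping at 100 uM in 0.5% DMSO. Induction or suppression of CYP24A1 mRNA is scored relative to vehicle after housekeeping-gene normalization.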
CCCCC(O)(Cn1cncn1)c1ccc(Cl)cc1Cl (configuration not stated) was tested, and the outcome was “inactive”. With CC(C)N1C(=O)c2ccccc2NS1(=O)=O the outcome was “inactive”. In the case of O=C(Nc1ccccc1-c1ccc(Cl)cc1)c1cccnc1Cl, the outcome was “inactive”. For N#CN=C1SCCN1Cc1ccc(Cl)nc1, the outcome was “inactive”. With CCNC(=O)NC(=O)C(C#N)=NOC the outcome was “inactive”. With Cc1c(COC(=O)[C@@H]2[C@H](/C=C(\Cl)C(F)(F)F)C2(C)C)cccc1-c1ccccc1 the outcome was “inactive”. For C=C(C)CN(CC)c1c([N+](=O)[O-])cc(C(F)(F)F)cc1[N+](=O)[O-], the outcome was “inactive”. With CC(C)C1(C)N=C(c2ncccc2C(=O)O)NC1=O (configuration not stated) the outcome was “inactive”. CCCC(=NOCC)C1=C(O)CC(CC(C)SCC)CC1=O (configuration not stated) was tested, and the outcome was “inactive”. In the case of O=C1C2CC=CCC2C(=O)N1SC(Cl)(Cl)Cl (configuration not stated), the outcome was “inactive”. For COCc1cnc(C2=NC(C)(C(C)C)C(=O)N2)c(C(=O)O)c1 (configuration not stated), the outcome was “inactive”. With Cc1nc(N(C)C)nc(OC(=O)N(C)C)c1C the AC50 was 92.4 µM (active). For CC(C)N1C(=O)N(c2ccccc2)CSC1=NC(C)(C)C, the outcome was “inactive”. Clc1cccc(C(Cl)(Cl)Cl)n1 was tested, and the outcome was “inactive”. In the case of CC1(C)CON(Cc2ccccc2Cl)C1=O, the outcome was “inactive”. For CN/C(=N\[N+](=O)[O-])NCc1cnc(Cl)s1, the outcome was “inactive”. In the case of Cc1ccc(N=CN(C)C=Nc2ccc(C)cc2C)c(C)c1, the outcome was “inactive”. In the case of CCN(CC)c1nc(C)cc(OP(=S)(OC)OC)n1, the outcome was “inactive”. In the case of COCC(C)N(C(=O)CCl)c1c(C)csc1C (configuration not stated), the outcome was “inactive”. CCOc1nc(C(Cl)(Cl)Cl)ns1 was tested, and the AC50 was 1.93 µM (active). For CCC(C)n1c(=O)[nH]c(C)c(Br)c1=O (configuration not stated), the outcome was “inactive”. For Nc1cnn(-c2ccccc2)c(=O)c1Cl, the outcome was “inactive”.

Reference: PubChem BioAssay (EPA / NIEHS)
